Experimental data: publication PMC7826789 (International Journal of Molecular Sciences, 2021)

Tests used:
Settings in all cases: Compound Concentration (nM):1000
CAMK2G = test system: CAMK2G
CAMK4 = test system: CAMK4
CAMKK1 = test system: CAMKK1
CAMKK2 = test system: CAMKK2
CASK = test system: CASK
CDC2L1 = test system: T1, CDC2L1
T1 construct: gene CDK11B

CDC2L2 = test system: CDC2L2
CDC2L5 = test system: T2, CDC2L5
T2 construct: gene CDK13

CDK11 = test system: T3, CDK11
T3 construct: gene CDK19

CDK2 = test system: CDK2
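Note: KINOMEscan scanMAX binding as percent activity remaining versus control; lower means stronger binding.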

Compound	Percent Control (CAMK2G) [%]	Percent Control (CAMK4) [%]	Percent Control (CAMKK1) [%]	Percent Control (CAMKK2) [%]	Percent Control (CASK) [%]	Percent Control (CDC2L1) [%]	Percent Control (CDC2L2) [%]	Percent Control (CDC2L5) [%]	Percent Control (CDK11) [%]	Percent Control (CDK2) [%]
CN1CCN(C(=O)c2ccc(NC(=O)Nc3ccc(N(C)c4ccnc(Nc5ccc(CS(C)(=O)=O)cc5)n4)cc3)cc2)CC1.Cl [GW830263A]	100	100	28	100	85	67	51	13	100	87
CC(C)COC(=O)c1ccc2c(c1)/C(=C/Nc1ccc(S(N)(=O)=O)cc1)C(=O)N2 [GW416981X]	100	100	97	100	95	100	100	65	100	15
O=C1Nc2ccc(C(=O)c3ccco3)cc2C1=Cc1cc(Cl)c(O)c(Cl)c1 [GW406108X]	77	100	43	31	87	100	98	99	100	100
Cl.c1ccc(Cc2nc3ccc(Nc4ncnc5ccccc45)cc3[nH]2)cc1 [GR269666A]	100	100	100	100	100	100	100	100	100	100
Cl.O=S1CCN(Cc2ccc(-c3ccc4ncnc(Nc5ccc(OCc6ccccc6)c(F)c5)c4c3)o2)CC1 [GW576924A]	100	100	100	100	100	100	100	100	100	100
COc1cccc(-c2c[nH]c3c(N/N=C/c4ccncc4)ncnc23)c1 [GW814408X]	100	100	100	95	44	81	53	87	100	62
CCn1c(-c2nonc2N)nc2c(C#CC(C)(C)O)nc(OCCNC)cc21.Cl [GSK949675]	100	100	100	100	100	100	100	100	100	100
Cl.O=C(O[C@H]1CN[C@H](C#Cc2cc3ncnc(Nc4ccc5c(cnn5Cc5ccccc5)c4)c3s2)C1)N1CCOCC1 [GSK200398A]	96	100	87	86	100	87	100	97	92	97
CCS(=O)(=O)c1ccc(OC)c(Nc2ncc(-c3cccc(F)c3)o2)c1 [GW621970X]	100	100	100	100	90	100	99	100	100	100
COc1cccc(-n2ncc3c(N/N=C/c4ccncc4)ncnc32)c1 [GW784752X]	100	100	100	100	68	100	97	83	100	72
Cl.O=C(Nc1ccc(Oc2ccc3[nH]c(NC(=O)c4ccco4)nc3c2)cc1)Nc1cc(C(F)(F)F)ccc1F [GW683134A]	100	90	100	100	100	100	100	95	13	96
COc1cc(C)c(N(C)C(=O)CN(C)C)cc1Nc1nc(Nc2cccc(F)c2C(N)=O)c2cc[nH]c2n1 [GSK2219385]	98	80	97	94	100	100	100	50	92	100
Cl.O=C(Nc1ccc(Oc2ccc3[nH]c(NC(=O)c4ccccc4)nc3c2)cc1)Nc1cc(C(F)(F)F)ccc1F [GW709042A]	100	100	100	100	93	92	100	100	23	100
NS(=O)(=O)c1ccc(N/N=C2\C(=O)Nc3ccc(-c4cnco4)cc32)cc1 [GW276655]	91	100	63	83	84	100	100	56	100	32
COc1ccc2c(-c3ccnc(Nc4cccc(OC(F)(F)F)c4)n3)cnn2n1 [GW810372X]	100	100	91	81	96	100	100	100	100	100
O=C(Nc1n[nH]c2nc(-c3ccc(O)cc3)c(Br)cc12)C1CC1 [SB-725317]	100	100	100	100	100	100	100	90	100	51
COc1cc(C=NNc2ncnc3c2cnn3-c2ccccc2)ccc1O [GW513184X]	100	100	100	100	64	100	100	96	100	66
C/C(Nc1ccc(S(N)(=O)=O)cc1)=C1/C(=O)Nc2ccccc21 [GW335962X]	95	100	76	82	87	100	81	65	100	87
COc1ccc2cc(-c3c(-c4ccncc4)nc(-c4ccc(S(C)(=O)=O)cc4C)n3C)ccc2c1 [SB-633825]	76	87	77	73	84	92	96	91	100	79
COc1cc2ncnc(Nc3ccc4c(cnn4Cc4ccccc4)c3)c2cc1OC.Cl [GW282449A]	100	100	100	100	93	100	100	100	100	100

Compound	Percent Control (CAMK2G) [%]	Percent Control (CAMK4) [%]	Percent Control (CAMKK1) [%]	Percent Control (CAMKK2) [%]	Percent Control (CASK) [%]	Percent Control (CDC2L1) [%]	Percent Control (CDC2L2) [%]	Percent Control (CDC2L5) [%]	Percent Control (CDK11) [%]	Percent Control (CDK2) [%]
COc1cc(/C=N/Nc2ncnc3[nH]ncc23)ccc1O [GW578748X]	100	100	96	88	63	100	100	100	100	100
NS(=O)(=O)c1ccc(Nc2ncc(-c3ccccc3)o2)cc1 [GW572399X]	100	100	100	100	94	100	100	26	100	100
NS(=O)(=O)c1ccc(N/N=C2\C(=O)Nc3ccc(C(=O)NCCc4c[nH]cn4)cc32)cc1 [GW300660X]	100	100	100	100	100	100	100	79	100	
COc1ccc(COc2ccc(Cc3cnc(N)nc3N)cc2OC)cc1 [GW632580X]	99	100	95	98	98	97	75	72	89	100
CC1=C(C(=O)Nc2ccc3[nH]ncc3c2)C(c2ccc(Cl)c(Cl)c2)CC(=O)N1 (centres unmarked) [GSK299115A]	95	100	95	85	96	100	96	77	91	100
Nc1ncnc2occ(-c3ccc(NC(=O)Nc4cc(C(F)(F)F)ccc4F)cc3)c12 [GW770249X]	92	100	97	82	95	99	68	1.4	0	38
NS(=O)(=O)c1ccc(N/N=C2\C(=O)Nc3ccc(C(=O)NCc4ccncc4)cc32)cc1 [GW300657X]	82	100	45	65	78	100	82	24	100	39
COc1ccccc1-c1cc(/C=C2\C(=O)Nc3ncc(Br)cc32)cc(Br)c1O [GW442130X]	100	94	100	100	100	100	100	91	62	89
COc1cc(N2CCN(C(C)C)CC2)ccc1Nc1nc(Nc2ccc(F)cc2C(=O)NC[C@@H](O)CO)c2cc[nH]c2n1 [GSK1392956A]	90	57	79	45	78	100	100	64	91	86
COc1cc2ncn(-c3cc(O[C@H](C)c4ccccc4Cl)c(C(N)=O)s3)c2cc1OC [GSK237701A]	88	100	92	43	88	100	97	75	84	
COC(=O)Nc1nc2ccc(Oc3ccc(NC(=O)Nc4cc(C(F)(F)F)ccc4F)cc3)cc2s1.Cl [GW693917A]	100	100	100	100	93	98	78	19	5.3	65
CCc1ccc(Oc2nccc(-c3c(-c4ccc(F)cc4)ncn3C3CCNCC3)n2)cc1 [SB-242719]	100	100	100	100	83	89	66	100	95	100
CN(C)CCNC(=O)Nc1ccc(N(C)c2ccnc(Nc3ccc(CS(C)(=O)=O)cc3)n2)cc1.Cl [GW830900A]	100	100	99	93	91	100	89	100	100	98
CN(C)c1cc2c(Nc3ccc4c(cnn4Cc4ccccc4)c3)ncnc2cn1 [GW282974X]	82	100	77	73	100	100	100	67	99	79
COc1ccc2[nH]c3c4[nH]c5ccc(OC)cc5c4c4c(c3c2c1)C(=O)NC4=O [GW296115X]	80	98	78	74	100	90	91	100	100	93
CC1=C(C(=O)Nc2ccc3[nH]ncc3c2)C(c2ccc3ccccc3c2)CC(=O)N1 (centres unmarked) [GSK270822A]	79	100	70	69	86	100	90	85	90	100
C[C@@H](Oc1cc(-n2cnc3ccc(OC4CCN(C)CC4)cc32)sc1C(N)=O)c1ccccc1Cl [GSK579289A]	69	100	85	67	11	97	94	79	100	74
Cc1cc(O)cc(C)c1/C=C/c1cncc(C(N)=O)c1 [GW435821X]	100	100	100	100	77	100	97	100	100	100
CCS(=O)(=O)c1ccc(OC)c(Nc2ncc(-c3cccc(OC)c3)o2)c1 [GW580509X]	93	100	97	79	95	100	100	100	100	100
NS(=O)(=O)c1ccc(N/N=C2\C(=O)Nc3ccc(Cl)cc32)cc1 [GW280670X]	100	100	100	100	100	100	100	100	100	83
